Compound activity deposited in PubChem by National Center for Advancing Translational Sciences (NCATS).
Sm TGR block: S. mansoni TGR enzyme inhibition | purified TGR, DTNB reduction, TNB absorbance 405 nm | Potency, µM (series often up to 114 µM), usual class: inhibitors | hit rate 3% among 360,000 | Q962Y6; note: nearly all actives have a fitted effect of over 60% in size
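TGR 20 nM + NADPH 100 uM (dispensed conc.), cpd preinc 15 min RT; start with NADPH (500 uM addition) then DTNB (15 mM addition). Kinetic TNB absorbance, 405 nm filter. Four-parameter Hill fit across titration.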
TbPYK inhibitor: T. brucei pyruvate kinase inhibition; TbPYK enzyme, Kinase-Glo Plus ATP luminescence, 45 min; AID 624173; hit rate 0.12% among 410,000; Q57TT1; Potency, µM (titrated, usually from 76.8 µM), hits mostly inhibitors; note: nearly all actives have a fitted effect of over 50% in size
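T. brucei PYK with substrate was exposed to pin-transferred compounds across a concentration series, then started with 130 uM ADP (final). After 45 min at room temperature, Kinase-Glo Plus luminescence was read, normalized and curve-fitted.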
Shiga inhibitor: inhibitors of Shiga toxin in Vero cells; hit rate 9.2% among 290,000; Vero cells, Shiga toxin protein synthesis inhibition reporter; AID 2315; inhibition, % at 38.7 µM; in the data active = inhibition mostly above about 28%, no sharp cut-off; inactive = mostly below about 43%
LmPK inh: LmPK (Leishmania mexicana) enzyme inhibition. Q27686. purified LmPK, Kinase-Glo ATP luminescence, 1 h. Potency, µM (series often up to 57.5 µM), usual class: inhibitors. hit rate 0.37% among 290,000. AID 1721
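Kinase-Glo luminescence read after 1 h RT reaction of 0.1 nM LmPK with 0.5 mM PEP and 0.1 mM ADP. Activity scaled between uninhibited and enzyme-free controls.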
Cycloheximide cs: affects cycloheximide protein synthesis inhibition readout, counter-screen; cell reporter, cycloheximide protein synthesis inhibition counterscreen; max response, %; hit rate 12% among 300,000; AID 2314; in the data active = max response mostly above about 13%, no sharp cut-off; inactive = mostly below about 14%; note: read at 38.3 µM for the half of the compounds with a filed dose
Giardia FBPA inh-1: inhibitors of Giardia lamblia fructose-1,6-bisphosphate aldolase. AID 2451. A8B2U2. hit rate 0.71% among 290,000. Potency, µM (series often up to 59.6 µM), actives largely listed as inhibitors. purified Giardia FBPA; note: nearly all actives have a fitted effect of over 55% in size
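Giardia FBPA (40 nM reagent) was preincubated 10 min at RT with compound (up to 57.5 uM final), then substrate plus GAPDH/TPI/NAD/arsenate coupling system with diaphorase/resazurin was added; resorufin fluorescence (525/598 nm) was read after 20 min.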
Giardia growth: Giardia lamblia growth inhibition | shares compounds with Giardia FBPA inh-1 | Giardia lamblia trophozoite growth inhibition | Potency, µM (top dose mostly 57.5 µM), actives largely listed as inhibitors | hit rate 5% among 1,500;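 note: trophozoites exposed to compound for 48 h at 37 °C; nearly all actives have a fitted effect of over 70% in size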
Mammal cell tox: counter-screen for Giardia aldolase inhibitors: mammalian cell toxicity | shares compounds with Giardia FBPA inh-1 | mammalian cell viability counter-screen, qHTS | Potency, µM (highest dose often 57.5 µM), usual class: inhibitors | hit rate 4% among 1,500 | AID 2786;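 note: Chinese hamster ovary cells used as mammalian cytotoxicity surrogate; viability measured as cellular ATP by luminescence; compound exposure lasted 48 h before reading; nearly all actives have a fitted effect of over 60% in size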
Giardia FBPA inh-2: confirmation of Giardia fructose-bisphosphate aldolase inhibitors; AID 2787; Potency, µM (doses to about 57.5 µM), usual class: inhibitors; shares compounds with Giardia FBPA inh-1; purified Giardia aldolase enzyme activity, qHTS; hit rate 5% among 1,500; note: nearly all actives have a fitted effect of over 45% in size
Rabbit aldolase: selectivity test for Giardia aldolase inhibitors: rabbit aldolase | Rabbit muscle FBPA enzyme inhibition, selectivity counter-screen | hit rate 4% among 1,500 | shares compounds with Giardia FBPA inh-1 | AID 2794 | Potency, µM (series often up to 57.5 µM), most hits filed as inhibitors; note: nearly all actives have a fitted effect of over 60% in size
Target sequence (P00883 whole entry, looked up): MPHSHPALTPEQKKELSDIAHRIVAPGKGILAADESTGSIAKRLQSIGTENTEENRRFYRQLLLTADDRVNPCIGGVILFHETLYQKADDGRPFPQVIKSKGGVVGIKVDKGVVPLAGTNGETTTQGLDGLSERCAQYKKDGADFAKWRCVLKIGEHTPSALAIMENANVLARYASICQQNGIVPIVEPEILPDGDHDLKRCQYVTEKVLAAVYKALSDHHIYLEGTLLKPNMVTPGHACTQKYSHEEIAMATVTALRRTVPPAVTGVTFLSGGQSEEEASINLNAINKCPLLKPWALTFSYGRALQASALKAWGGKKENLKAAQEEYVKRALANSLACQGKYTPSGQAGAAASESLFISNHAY
GAPDH coupling: counter-screen for Giardia aldolase inhibitors: GAPDH coupling enzyme; hit rate 6% among 1,500; AID 2795; shares compounds with Giardia FBPA inh-1; Potency, µM (series often up to 57.5 µM), usual class: inhibitors; GAPDH coupling enzyme counterscreen, biochemical, qHTS; note: nearly all actives have a fitted effect of over 55% in size
Large screens that a line does not name were inactive (follow-up assays come after a bar, where shown); [ ] = remark or other dose. The sample as a whole holds a higher share of hits than the screen did. Unless noted, calls come from the whole dose curve; as a rule, active = well fitted curve in the direction sought with a large enough effect; inconclusive = small, poorly fitted or top-dose-only effect, or another doubt; inactive = no such curve, though single readings can be large; an effect the other way counts as inactive or inconclusive.

Nn1c(SCC(=O)Nc2ccccc2C(F)(F)F)nncc1=O	Giardia FBPA inh-1 20µM | Giardia growth inactive[10.4 µM] | Mammal cell tox inactive | Giardia FBPA inh-2 inactive | Rabbit aldolase inactive | GAPDH coupling inactive
CC(OC(=O)CCc1nc2ccccc2c(=O)[nH]1)C(=O)NC1CCCC1 (stereo not drawn)	none
Cc1cccc(NC(=O)CSc2c3c(nc4ccccc24)CCC3)n1	none
c1ccc2c3c(cc(N4CCOCC4)c2c1)OC1(N2CCOCC2)CCCCC1O3 (stereo not drawn)	Sm TGR block inconclusive, Giardia FBPA inh-1 0.561µM | Giardia growth inconclusive | Mammal cell tox inactive | Giardia FBPA inh-2 7.08µM | Rabbit aldolase inconclusive | GAPDH coupling 25.1µM
COC(=O)c1ccc(C(=O)OC)c(NC(=O)CSc2cccc[n+]2[O-])c1	Giardia FBPA inh-1 11.2µM | Giardia growth inactive | Mammal cell tox inconclusive | Giardia FBPA inh-2 inactive | Rabbit aldolase inactive | GAPDH coupling inactive
Cc1ccccc1C(=O)NNC(=S)NC(=O)c1ccccc1	Shiga inhibitor 28, Cycloheximide cs 17, Giardia FBPA inh-1 inconclusive | Giardia growth inactive | Mammal cell tox inactive | Giardia FBPA inh-2 inactive | Rabbit aldolase inactive | GAPDH coupling inactive
Nn1c(SCC(=O)Nc2ccc3c(c2)OCCO3)nncc1=O	Shiga inhibitor 31, Cycloheximide cs 16, Giardia FBPA inh-1 25µM | Giardia growth inactive | Mammal cell tox inactive | Giardia FBPA inh-2 inactive | Rabbit aldolase inactive | GAPDH coupling inactive
Cc1cccc(C2c3[nH]c4ccccc4c3CCN2Cc2cccn2-c2ncccn2)c1 (stereo not drawn)	none (no result: Sm TGR block)
Cc1ccc(/C=N/n2c(-c3ccccn3)n[nH]c2=S)o1	Sm TGR block 45µM, TbPYK inhibitor inconclusive, Giardia FBPA inh-1 11µM | Giardia growth inactive | Mammal cell tox inactive | Giardia FBPA inh-2 inactive | Rabbit aldolase inactive | GAPDH coupling inactive
O=C1NC(=O)C(=Cc2cc3c(cc2[N+](=O)[O-])OCO3)C(=O)N1	Sm TGR block inconclusive, TbPYK inhibitor inconclusive
CN(CC12CC3CC(CC(C3)C1)C2)C(=O)c1ccco1	none (no result: Sm TGR block, Shiga inhibitor, LmPK inh, Cycloheximide cs, Giardia FBPA inh-1)
COc1ccccc1NC(=O)CSC1=Nc2ccccc2C2=NC(Cc3ccccc3)C(=O)N12 (stereo not drawn)	none (no result: Shiga inhibitor, LmPK inh, Cycloheximide cs, Giardia FBPA inh-1)
CCc1nc2ccc(C(=O)NC3CCC(C)CC3)cc2nc1CC (stereo not drawn)	none
CCc1nnc(NC(=O)CSc2nncc(=O)n2N)s1	Giardia FBPA inh-1 25µM | Giardia growth inactive | Mammal cell tox inactive | Giardia FBPA inh-2 inactive | Rabbit aldolase inactive | GAPDH coupling inactive
O=C(NCCc1ccc(Cl)cc1)c1ccc(CS(=O)Cc2cccc(Cl)c2)o1 (stereo not drawn)	Sm TGR block inconclusive (no result: Shiga inhibitor, LmPK inh, Cycloheximide cs, Giardia FBPA inh-1)
c1cc2c(cc1-c1csc(NNC3=NCCCCC3)n1)OCCO2	Shiga inhibitor 55.1, Cycloheximide cs 37.2, Giardia FBPA inh-1 14.1µM | Giardia growth inactive[10.4 µM] | Mammal cell tox inactive | Giardia FBPA inh-2 inactive | Rabbit aldolase inactive | GAPDH coupling inactive
O=C(CSc1cccc[n+]1[O-])CSc1cccc[n+]1[O-]	Giardia FBPA inh-1 15.8µM | Giardia growth inactive[10.4 µM] | Mammal cell tox 10µM | Giardia FBPA inh-2 inactive | Rabbit aldolase inactive | GAPDH coupling inactive
CC(C)C[C@H](NC(=O)c1nc[nH]c1C(=O)NCCCCCNC(=O)OC(C)(C)C)C(=O)OC(C)(C)C	Giardia FBPA inh-1 18µM | Giardia growth inactive | Mammal cell tox inactive | Giardia FBPA inh-2 inactive | Rabbit aldolase inactive | GAPDH coupling inactive
CCOc1ccc(C2CC(=O)NC2=O)cc1 (stereo not drawn)	none
